Screening results deposited in PubChem BioAssay by NMMLSC.
In the library only some 1.2% were active in any assay of this set; here they are far more common.
RGS8-Gao: RGS8-Galphao binding modulators, primary screen, biochemical, multiplexed bead flow cytometry. response (percent of control binding), % at 10 µM. Guanine nucleotide-binding protein G(o) subunit alpha (Homo sapiens), P09471. actives lie on both sides. 0.34% of 220,000 active; in the data active means response below about 60% or above about 140%; inactive means in between;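 further: Galphao activated as the GDP aluminium fluoride complex binding bead-coupled RGS8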
Target sequence (P09471 whole entry, looked up): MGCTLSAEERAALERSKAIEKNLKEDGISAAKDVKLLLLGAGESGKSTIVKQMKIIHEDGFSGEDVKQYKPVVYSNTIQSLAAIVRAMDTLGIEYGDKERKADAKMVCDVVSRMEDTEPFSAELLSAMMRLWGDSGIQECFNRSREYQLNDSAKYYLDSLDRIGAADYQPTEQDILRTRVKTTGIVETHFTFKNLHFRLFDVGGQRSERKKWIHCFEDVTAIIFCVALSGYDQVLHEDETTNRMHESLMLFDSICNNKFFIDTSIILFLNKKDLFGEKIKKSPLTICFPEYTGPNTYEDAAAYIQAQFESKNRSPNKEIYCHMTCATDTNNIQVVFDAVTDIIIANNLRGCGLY
RGS7-Gao reg: RGS7-Galphao binding modulators, primary screen, biochemical, multiplexed bead flow cytometry | 0.35% of 220,000 active | actives lie on both sides | Guanine nucleotide-binding protein G(o) subunit alpha (Homo sapiens), P09471 | binding response (% of control), % at 10 µM; in the data active means binding response below about 49% or above about 150%; inconclusive means no clear call, values can overlap the other calls; inactive means in between;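 further: fluorescent Galphao held in activated GDP-AlF4 state binding bead-coupled RGS7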
GSH bead fluor: compound fluorescence on glutathione beads, profiling panel, artefact control, biophysical, 488/530 nm, flow cytometry | GSH beads flow cytometry, compound fluorescence 488/530 nm; stronger effect = higher value | fluorescence (KMESF) at 10 µM | 0.25% of 190,000 active | AID 1776, 2009; in the data active means fluorescence above about 89;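 further: glutathione beads carrying GST-tagged Bcl family fusion proteins plus one bare bead set; values are compound well signal with DMSO vehicle wells as background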
RGS4-Gao reg: modulators of RGS4 binding to Galphao, primary screen, biochemical, multiplexed bead flow cytometry; actives lie on both sides; Guanine nucleotide-binding protein G(o) subunit alpha (Homo sapiens), P09471; 0.33% of 220,000 active; AID 1415, 2008; binding response (% of control), % at 10 µM; in the data active means binding response below about 49% or above about 150%; inactive means in between;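 further: fluorescent Galphao activated with aluminum fluoride binding bead-coupled RGS4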
RGS16-Gao HTS: modulators of RGS16 binding to Galphao, primary screen, biochemical, human proteins, multiplexed bead flow cytometry | bead-based flow cytometry RGS16-Galphao binding, fluorescence; actives lie on both sides | binding response (% of control), % at 10 µM | 0.38% of 220,000 active | AID 1441, 2008;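 further: Galphao activated by GDP with aluminum fluoride before binding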
Target sequence (O15492 whole entry, looked up): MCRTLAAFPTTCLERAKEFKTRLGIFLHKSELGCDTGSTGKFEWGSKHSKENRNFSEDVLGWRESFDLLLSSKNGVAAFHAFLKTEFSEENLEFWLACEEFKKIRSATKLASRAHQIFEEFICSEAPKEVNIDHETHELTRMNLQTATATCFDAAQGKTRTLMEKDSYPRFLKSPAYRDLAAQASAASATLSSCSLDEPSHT
Target sequence (P09471 whole entry, looked up): as the sequence (P09471 whole entry, looked up) above
Avidin fluor: green autofluorescence of compounds with avidin beads – biophysical, 488/530 nm, flow cytometry, artefact control, profiling panel; fluorescence (KMESF) at 10 µM; AID 1775, 2009; compound fluorescence 488/530 nm; stronger effect = higher value; 0.38% of 220,000 active; in the data active means fluorescence above about 47
RGS-Gao: modulators of RGS–Galpha-o binding, primary screen, biochemical, multiplexed beads, flow cytometry, RGS4/7/8/16/19; AID 1504, 2009; RGS4–Galpha-o binding response, % at 10 µM; multiplexed bead flow cytometry; shares compounds with RGS16-Gao HTS; 99% of 1,600 active;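 further: fluorescently labeled Galpha-o bound to GDP with aluminium fluoride binding biotinylated RGS beads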
Avidin counter: disruption of biotin probe capture by avidin, counter-screen for RGS protein interaction modulators, biochemical, flow cytometry, bead-based. shares compounds with RGS16-Gao HTS. streptavidin beads, fluorescein-biotin binding. inhibition, % at 10 µM. 1,700 tested, under 10 active. AID 1783, 2009;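 active means inhibition above 50%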;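 further: median green fluorescence of gated singlet beads compared with DMSO control wells; 0% = DMSO wells and 100% = complete loss of bead fluorescence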
RGS8-Gao confirm: RGS8-Galphao binding modulators, confirmation, biochemical, multiplexed bead flow cytometry, single concentration; bead-based flow cytometry RGS8-Galphao binding, fluorescence; actives lie on both sides; AID 1836, 2009; 3% of 1,700 active; binding response (% of control), % at 10 µM; shares compounds with RGS16-Gao HTS; in the data active means binding response below about 72% or above about 130%; inactive means in between;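 further: Galphao activated as GDP AlF4 complex before binding bead RGS8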
RGS7-Gao single: RGS7-Galphao binding modulators, confirmation, biochemical, multiplexed bead flow cytometry, single concentration; shares compounds with RGS16-Gao HTS; bead-based flow cytometry RGS7-Galphao binding; actives lie on both sides; response (percent of control binding), % at 10 µM; 7.8% of 1,700 active; in the data active means response below about 75% or above about 130%; inactive means in between;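 further: fluorescent Galphao activated with GDP and aluminum fluoride binding bead-coupled RGS7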
RGS16-Gao single: modulators of RGS16-Galphao protein binding, confirmation, biochemical, single concentration, multiplexed bead flow cytometry; shares compounds with RGS16-Gao HTS; bead-based flow cytometry; actives lie on both sides; response (% of control binding), % at 10 µM; 4% of 1,700 active; AID 1838, 2009; in the data active means response below about 74% or above about 130%; inactive means in between;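 further: Galphao activated as the GDP aluminium fluoride complex binding bead-coupled RGS16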
RGS4-Gao confirm: modulators of RGS4-Galphao protein binding, confirmation, biochemical, single concentration, multiplexed bead flow cytometry. shares compounds with RGS16-Gao HTS. actives lie on both sides. binding response (% of control), % at 10 µM. 4% of 1,700 active; in the data active means binding response below about 74% or above about 130%; inactive means in between
RGS19-Gao single: regulators of RGS19-Galphao binding, confirmation, biochemical, single point, multiplexed bead flow cytometry | bead-based flow cytometry RGS19-Galphao binding; actives lie on both sides | response (percent of control binding), % at 10 µM | AID 1841, 2009 | 5% of 1,700 active | shares compounds with RGS16-Gao HTS; in the data active means response below about 50% or above about 160%; inactive means in between;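 further: 100% = no compound control and 0% = blank background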
Starred values were filed as active, the others as inactive; i = inactive; ? = inconclusive; . = not tested or not shown; + = active, no number; [ ] = another dose, or the depositor's remark. Unless noted, how the calls were made is not given here.

SMILES | RGS8-Gao | RGS7-Gao reg | GSH bead fluor | RGS4-Gao reg | RGS16-Gao HTS | Avidin fluor | Avidin counter | RGS8-Gao confirm | RGS7-Gao single | RGS16-Gao single | RGS4-Gao confirm | RGS19-Gao single | others
O=C(OCc1nnc(-c2ccccc2)o1)c1cccnc1Cl | 101 | 100 | 13 | 104 | 100 | 9 | . | . | . | . | . | .
NC(=O)c1nc(-c2ccco2)nc2c1[nH]c(=O)n2-c1ccc(Cl)c(Cl)c1 | 99 | ? | . | 95 | 94 | 10 | . | . | . | . | . | .
O=C(CN1CCN(S(=O)(=O)c2ccccc2F)CC1)Nc1ccccc1C(=O)c1ccccc1 | 101 | 103 | 16 | 108 | 105 | 11 | . | . | . | . | . | .
Cc1ccc(NC(=S)N(CCCN2CCCC2)Cc2cccn2Cc2ccc(Cl)cc2)cc1Cl | 117 | 165*[activator] | 9 | 150 | 113 | 13 | 1 | 104 | 103 | 97 | 103 | 98 | RGS-Gao=150*
COc1ccc2ccccc2c1CN1CCN(Cc2ccccc2)CC1 | 101 | 100 | 11 | 102 | 100 | 8 | . | . | . | . | . | .
O=C(CSc1nc2ccccc2s1)N/N=C/c1ccco1 | 102 | 100 | 10 | 98 | 101 | 4 | . | . | . | . | . | .
Clc1ccccc1Cc1noc(CN2CCCCC2c2ccccn2)n1 (centres undefined) | 103 | 102 | 14 | 101 | 113 | 10 | . | . | . | . | . | .
Cc1ccc(C2C3=C(CC(C)(C)CC3=O)Nc3onc(C)c32)cc1 (centres undefined) | . | 136 | 35 | 147 | 141 | . | -1 | 102 | 104 | 100 | 103 | 100
COc1ccc(CN2CCC(C(=O)N3CCN(c4ccccc4F)CC3)CC2)cc1OC | 141*[activator] | 141 | 25 | 135 | 184 | 25 | . | . | . | . | . | . | RGS-Gao=135*
c1ccc(-c2[nH]ncc2CN2CCN(Cc3ccc4c(c3)OCO4)CC2)cc1 | 102 | ? | . | 101 | 103 | 2 | . | . | . | . | . | .
CC(C)CC(NC(=O)C(CC(C)C)NC(=O)OC(C)(C)C)C(=O)O (centres undefined) | . | . | 17 | . | . | . | 0 | 98 | 100 | 95 | 98 | 87
O=C(CSc1ncnc2c1oc1ccccc12)Nc1nccs1 | 132 | 155*[activator] | 16 | 146 | 154 | 9 | -1 | 112 | 107 | 107 | 102 | 94 | RGS-Gao=146*
Cc1ccc(CSc2nnc(-c3ccncc3)n2N)cc1 | 96 | ? | . | 89 | 94 | 4 | . | . | . | . | . | .
Cc1ccc(NC(=O)c2ccc(OCc3c(C)noc3C)cc2)cc1 | 53* | ? | . | 23* | 27 | 1 | 0 | 101 | 106 | 106 | 106 | 104
O=C(CN(Cc1ccccc1C(F)(F)F)C(=O)CNC(=O)c1ccco1)NC1CCCC1 | 101 | 171*[activator] | 36 | 113 | 106 | 104* | -1 | 101 | 106 | 100 | 102 | 107 | RGS-Gao=113*
COc1ccc(-n2c(COc3cccc4cccnc34)nnc2SCC(=O)O)cc1 | 100 | 99 | 13 | 99 | 93 | 9 | . | . | . | . | . | .
CCNC(=O)Cn1c(=O)c(=O)n(Cc2ccccc2)c2ccc(Cl)cc21 | 84 | 171*[activator] | 15 | 162*[activator] | 243*[activator] | 57* | 0 | 103 | 102 | 103 | 104 | 99
CCCN(CCC)c1nc(C#N)nc(N(CCC)CCC)n1 | 48* | 54 | 11 | 96 | 29 | 1 | 1 | 98 | 101 | 102 | 96 | 93 | RGS-Gao=96*
COc1ccc(NC(=S)N2CCN(CCN3C(=O)c4cccc5cccc(c45)C3=O)CC2)cc1 | 101 | ? | 14 | 104 | 102 | 10 | . | . | . | . | . | .
CC1=C(C(=O)OC(C)C)C(c2cccc(F)c2)N2C(=O)C(C)SC2=N1 (centres undefined) | . | . | 20 | . | . | . | 0 | 101 | 98 | 99 | 100 | 90
Cc1ccc(CN2CCN(Cc3cnc(N4CCOCC4)s3)CC2CCO)cc1 (centres undefined) | 102 | 101 | 57 | 101 | 104 | 10 | . | . | . | . | . | .
COC(=O)c1c(NC(=O)COC(=O)CCS(=O)(=O)c2ccc(C)cc2)sc(C)c1C | 106 | 83 | 9 | 92 | 255*[activator] | 3 | 1 | 104 | 139*[activator] | 115 | 118 | 160*[activator] | RGS-Gao=92*
COc1ccc(NC(=O)CC23CC4CC(C2)CC(n2nnc(C)n2)(C4)C3)cc1 | 99 | 94 | 20 | 99 | 101 | 10 | . | . | . | . | . | .
Cc1cc(Oc2ccccc2)nc(-c2ccccc2)n1 | 104 | 100 | 38 | 105 | 104 | 12 | . | . | . | . | . | .
COCCCNC(=O)c1c(NC(=O)C2COc3ccccc3O2)sc2c1CCCC2 (centres undefined) | 84 | 100 | 33 | 93 | 10 | 1 | . | . | . | . | . | .
Cc1cn2c(N)c(C=C3C=C(Cl)C(=O)C(Cl)=C3)c(=O)nc2s1 | 133 | 473*[activator] | 13 | 549*[activator] | 444*[activator] | 179* | 20 | 141*[activator] | +[activator] | 449*[activator] | 659*[activator] | +[activator]
CC(=O)O/N=C1\C(=O)N(Cc2ccc(C)cc2)c2ccccc21 | 58* | 71 | 15 | 76 | 18 | 10 | . | . | . | . | . | . | RGS-Gao=76*
CCc1ccc(CN(C)C(=O)CCc2nnc(CCc3ccccc3OC)o2)nc1 | 101 | 96 | 13 | 94 | 96 | 12 | . | . | . | . | . | .
C/C(CC(=O)Nc1ccccn1)=N\NC(=O)c1ccc2ccccc2c1 | 122 | 105 | 5 | 107 | 211*[activator] | 14 | 1 | 95 | 89 | 92 | 91 | 96 | RGS-Gao=107*
Cc1ccc(NC(=S)NCc2ccc(S(N)(=O)=O)cc2)cc1Cl | 101 | ? | 26 | 102 | 102 | 8 | . | . | . | . | . | .
